# The full ranking holds about 18,000 sequences; the median of “log2 normalized intensity” is about 0.39, and the highest 2% start at about 6.6. This is one part of a sample in which the highest values are shown more often than they occur.
# Target: T1, HNF4alpha2 (COS-7 nuclear extract) (Homo sapiens, UniProt P41235 1-474)
# T1 sequence: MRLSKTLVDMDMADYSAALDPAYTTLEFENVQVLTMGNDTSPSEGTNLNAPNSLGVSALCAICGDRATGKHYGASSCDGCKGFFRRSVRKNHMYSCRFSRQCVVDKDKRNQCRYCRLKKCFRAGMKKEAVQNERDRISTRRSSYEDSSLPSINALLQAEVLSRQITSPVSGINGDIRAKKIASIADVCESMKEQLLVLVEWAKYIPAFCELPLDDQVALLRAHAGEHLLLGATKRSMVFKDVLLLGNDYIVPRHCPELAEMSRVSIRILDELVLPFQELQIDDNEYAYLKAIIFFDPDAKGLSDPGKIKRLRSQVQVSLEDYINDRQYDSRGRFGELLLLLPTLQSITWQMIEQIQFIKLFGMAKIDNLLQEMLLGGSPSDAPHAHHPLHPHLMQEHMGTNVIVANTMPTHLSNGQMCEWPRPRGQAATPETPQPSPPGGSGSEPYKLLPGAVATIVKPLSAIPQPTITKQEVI
# Experiment: protein-binding microarray; COS-7 nuclear extract on double-stranded Agilent 4x180k PBM; binding buffer, salt, pH and temperature not given in the material; high values mean tight binding
# Details: chain copies: 2; label: 3' end of strand 1 on the slide; dsDNA, one strand shown
# Summary of the method: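 A human HNF4α isoform was expressed in COS-7 cells by transient CaPO4 transfection, and nuclear extracts were prepared. These were applied to a custom Agilent SurePrint G3 4x180k array carrying ~44,000 test sequences in quadruplicate as double-stranded ~60-nt oligonucleotides, and an Agilent G2565CA scanner imaged bound HNF4α at 2-µm resolution. The background-corrected, normalized gProcessedSignal from Agilent software was used as the binding signal.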
row,Sequence,binding signal [log2 normalized intensity]
1,CCCCCAGTGGAATGTGCCCTTTGACCTCTCGCCTAGGGAGATTAGAGTATCGGTCGA,9.72
2,ATGCTATCTCCCAGTTCTTTTGACCTTTGCGCCTAGGGAGATTAGAGTATCGGTCGA,7.68
3,GACTCAGAAAAATATGTGGACTTCAAAGGTGCCTAGGGAGATTAGAGTATCGGTCGA,1.29
4,ATCTTGGGTTAGGCCTTTAGAGGATTTACTGCCTAGGGAGATTAGAGTATCGGTCGA,-0.708
5,ATGGTCAGTGTTGATAAGAAAGCTGCAGTCGCCTAGGGAGATTAGAGTATCGGTCGA,0.747
6,TACACCTGGGGGCTTCCCAACTCCATTATCGCCTAGGGAGATTAGAGTATCGGTCGA,-0.261
7,ATTGGCCCTTTGACCTTTAATCAAGGGCTGGCCTAGGGAGATTAGAGTATCGGTCGA,5.08
8,TCATTTCAGCCTTAACTCAAAAGGCCAAAGGCCTAGGGAGATTAGAGTATCGGTCGA,-0.978
9,CTGGGCCCTGCCTGACCTGCCCTTTGTCCCGCCTAGGGAGATTAGAGTATCGGTCGA,6.28
10,AGTCCCTGTCCCTTCTTGGCAAGTTAATGTGCCTAGGGAGATTAGAGTATCGGTCGA,1.94
11,TCCTGATCTTTGACCTGGAGCATGACCCTTGCCTAGGGAGATTAGAGTATCGGTCGA,4.86
12,ATTTCTAGGTTTGATCTTTGCCCTACAATTGCCTAGGGAGATTAGAGTATCGGTCGA,5.51
13,TGTCCCTCCTGACCTTTGGACTTGATAGAGGCCTAGGGAGATTAGAGTATCGGTCGA,9.11
14,CTTCTGTTCAGGAGTTGTCTGTCCAGTTCAGCCTAGGGAGATTAGAGTATCGGTCGA,1.56
15,CCACCCACACTGCAGCAAAACTTTAGGACTGCCTAGGGAGATTAGAGTATCGGTCGA,0.141
16,AAGGCTGCAAGCAAACCTGCCCTTTGCTCCGCCTAGGGAGATTAGAGTATCGGTCGA,5.57
17,GAGGGTGGGTTCAAAGGTCAGAAAAAGCTGGCCTAGGGAGATTAGAGTATCGGTCGA,6.66
18,CCCACGTACATTGCACCCTCCAGGAGCCCCGCCTAGGGAGATTAGAGTATCGGTCGA,2.07
19,CCCTACTGTACCCTATGCACCCCACAGTGCGCCTAGGGAGATTAGAGTATCGGTCGA,2.11
20,CCTATATAGTTGAGATTGTAACCGTAAATGGCCTAGGGAGATTAGAGTATCGGTCGA,1.55
21,CTGGGAAGATTAAGGAAGGAAGGTGCTTATGCCTAGGGAGATTAGAGTATCGGTCGA,-0.85

row,Sequence,binding signal [log2 normalized intensity]
1,AAGACTTCCTGGCCTCTCTGCAAATTTGCCGCCTAGGGAGATTAGAGTATCGGTCGA,-0.993
2,GGTGTTAAAATAACGACCTTTGGGCTAAAAGCCTAGGGAGATTAGAGTATCGGTCGA,3.81
3,CAGTGGTAATGGAGCTGAAACTATAAACTTGCCTAGGGAGATTAGAGTATCGGTCGA,-0.653
4,ATCTAGGTGAGGGATGAGGACTTTGATCAGGCCTAGGGAGATTAGAGTATCGGTCGA,6.01
5,ATGCCCCTCCCAGGGACACATGCCCCTTCCGCCTAGGGAGATTAGAGTATCGGTCGA,5.44
6,CCTGTACCTAGAATTCTTTCACTCCCTTTTGCCTAGGGAGATTAGAGTATCGGTCGA,1.12
7,AAGGTGTATGTGGACTTTCAACTGCAGGGGGCCTAGGGAGATTAGAGTATCGGTCGA,3.47
8,ACAGAAGAAGGAAAAGGCCTGACCTTTGCCGCCTAGGGAGATTAGAGTATCGGTCGA,4.61
9,ACACAAACTATGACCTTTGAAACTTACATTGCCTAGGGAGATTAGAGTATCGGTCGA,5.64
10,CTTTGCCCCCAGCCTCTCACAGTAGCCCAGGCCTAGGGAGATTAGAGTATCGGTCGA,4.6
11,TAGGTTATCTTTGGAGAATGCCTTTTGTGTGCCTAGGGAGATTAGAGTATCGGTCGA,2.15
12,AATGACCTTTGTCCAGCTGTGCCGAGCCTGGCCTAGGGAGATTAGAGTATCGGTCGA,4.02
13,TAGATAAGAGCTGAGGAAGTGCTGACCTTTGCCTAGGGAGATTAGAGTATCGGTCGA,5.77
14,GACCTTTGCCCTCTGGCCCTTAAAGGCTTTGCCTAGGGAGATTAGAGTATCGGTCGA,6.99
15,TGGTACTATGACCTTTCACCTTTTAGCTTGGCCTAGGGAGATTAGAGTATCGGTCGA,5.81
16,GCTGACCTTTGGTCTAAACCTACTTAGATCGCCTAGGGAGATTAGAGTATCGGTCGA,4.25
17,AACGGCCCAGGGTTAGAGGATGACCTTCCCGCCTAGGGAGATTAGAGTATCGGTCGA,2.99
18,TCCTAGACCTTTGACCTTTATACCTGTACGGCCTAGGGAGATTAGAGTATCGGTCGA,5.75
19,GCCTTATTATCTGCTTTTATGACCTTTGACGCCTAGGGAGATTAGAGTATCGGTCGA,7.34
20,TGCACTTTGACCGCTCATTTGATCCTCACAGCCTAGGGAGATTAGAGTATCGGTCGA,3.87

# From PMC10726135, “HNF4α isoforms regulate the circadian balance between carbohydrate and lipid metabolism in the liver”
